SMILES strings stand for the structures. Hit rate of the full screen: of about 3,400 compounds, about 840 (25%) were called active. Another 11% or so got no clear call; they are omitted.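 Rule for the calls: active = fitted half-maximal concentration of signal decrease at or below twice the sample's top tested concentration; inconclusive = flat curve between -70 and -30 percent, or poor fit; inactive = flat within 30 percent, signal rise, or potency above limit.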 A selection follows. Results with a measured potency or affinity are listed apart.

A short description of this assay: T. gondii growth inhibition with IFN-gamma, dose response, cell-based, ME49Luc, HeLa, luciferase, 72 h (AID 1259418). The note with it: T. gondii ME49Luc in IFN-y HeLa, hits give low values, -100% = high-dose IFN-γ control wells; at 19.5 µM unless noted.
With `NC(=O)C1(N2CCCCC2)CCN(c2ccc(NC(=O)c3cccc(Cl)c3)cc2C(=O)O)CC1`, the max activity was 1% (inactive). The value for `Cc1ccc(-c2coc(-c3ccc(NC(=O)Nc4ccc(C)c(F)c4)cc3)n2)cc1` was 19.5% [at 10 µM] (inactive). The value for `Cc1cc(C(F)(F)F)nn1CC(=O)N1CCCC1c1cc(C(C)C)no1` (stereo not drawn) was 16% [at 2.6 µM] (inactive); that for `COc1cccc(CC(=O)N2CCC[C@@H]2C(=O)NCCc2csc(-c3ccccc3)n2)c1` was 18.6% [at 0.16 µM] (inactive); that for `Cc1ccc2c(c1C)-n1cccc1C1(CCN(C(=O)c3ccc(Br)o3)CC1)N2` was 9.35% [at 0.35 µM] (inactive). Next, `COc1ccc(-c2nc(NCc3ccc(C)o3)c3ccccc3n2)cc1`: -32.7% [at 1.35 µM] (inactive); `CN(Cc1ccco1)c1nc(-c2ccc(Cl)cc2)nc2ccccc12`: -31.8% [at 0.16 µM] (inactive); `CCCCN(C)c1nc(-c2ccc(OC)cc2)nc2ccccc12`: 16.9% [at 0.35 µM] (inactive). With `COc1ccc(-c2nc(N(C)Cc3ccccc3)c3ccccc3n2)cc1`, the max activity is 21.9% (inactive).

`COc1ccc(-c2nc(N(CC(C)C)CC(C)C)c3ccccc3n2)cc1`: the max activity is -12.7% [at 0.35 µM] (inactive). Take `Cc1ccc(-c2coc(-c3ccc(NC(=O)Nc4cc(C)cc(C)c4)cc3)n2)cc1`: the max activity is -13.8% [at 0.68 µM] (inactive). The value for `CCc1nc(OCC(=O)Nc2cc(C)cc(C)c2)c2ccccc2n1` was 9.9% [at 10 µM] (inactive).

`COc1ccc(S(=O)(=O)N(Cc2nc(-c3ccccc3)oc2C)c2ccccc2OC)cc1`: the max activity was -10.3% [at 5 µM] (inactive). The value for `COc1ccccc1N(Cc1nc(-c2ccccc2)oc1C)S(=O)(=O)c1ccc(C)cc1` was 13.3% [at 0.16 µM] (inactive). Next, `c1cnc(N2CCC(Oc3cnccn3)CC2)nc1`: 28.4% [at 10 µM] (inactive). Next, `CCc1ccccc1NC(=O)Nc1ccc(-c2nc(-c3ccc(C)cc3)co2)cc1`: -15.7% [at 0.68 µM] (inactive). Take `CCOc1ccc(CC(=O)N2CCC3(CC2)Nc2cc(OC)ccc2-n2cccc23)cc1OCC`: the max activity was -11.1% [at 10 µM] (inactive).

With `COc1ccc(CNc2nc(SCc3cc(=O)n4cc(Cl)ccc4n3)nc3ccccc23)cc1`, the max activity was 14.6% [at 5 µM] (inactive). Next, `COCC#Cc1ccc([C@@H]2[C@@H](CO)N3C(=O)CN(C(=O)c4ccncc4)C[C@H]23)cc1`: 28.6% (inactive); `COCC#Cc1ccc([C@@H]2[C@@H](CO)N3C(=O)CN(C(=O)c4ccncc4)C[C@@H]23)cc1`: 31.2% (inactive); `COCC#Cc1ccc([C@@H]2[C@H]3CN(C(=O)C4CCCCC4)CC(=O)N3[C@H]2CO)cc1`: 27.9% (inactive).

As for `COCC#Cc1ccc([C@H]2[C@@H](CO)N3C(=O)CN(C(=O)C4CCCCC4)C[C@@H]23)cc1`, the max activity is 51.9% (inactive). Next, `COc1ccc(NC(=O)Nc2ccc(-c3nc(-c4ccc(C)cc4)co3)cc2)cc1Cl`: 83.9% (inactive); `COc1cccc(NC(=O)CCC2Nc3c4ccccc4nc(=S)n3C2=O)c1` (stereo not drawn): 16.8% [at 0.68 µM] (inactive). The value for `Cc1ccc(Cl)cc1N(CC(=O)Nc1c(F)cccc1F)S(C)(=O)=O` was 6.87% (inactive); that for `Cc1sc(-c2nc(C(C)C)cs2)cc1S(=O)(=O)N1CCC(C)CC1` was 11.7% (inactive). The value for `Cc1ccccc1-c1nc(CN2CCN(C(=O)Nc3cccc(Cl)c3)CC2)c(C)o1` was 10.5% [at 5 µM] (inactive); that for `Cc1ccc(-c2nc3c(s2)CN(C(=O)Nc2cccc(C)c2C)CC3)cc1` was 22.5% [at 5 µM] (inactive); that for `CC(=O)NCCNC(=O)CC1Nc2c3ccccc3nc(=S)n2C1=O` (stereo not drawn) was 32% (inactive). As for `COc1ccccc1CNc1nc(-c2ccc(Cl)cc2)nc2ccccc12`, the max activity was 9.39% [at 0.35 µM] (inactive). The value for `Cc1oc(-c2ccccc2)nc1Cn1nnc(-c2nc(-c3cccc(Br)c3)no2)c1C` was 5.37% [at 0.16 µM] (inactive); that for `Cc1nc(CCNC(=O)C2CCN(S(=O)(=O)c3cccc(Cl)c3C)CC2)cs1` was -10.4% [at 5 µM] (inactive); that for `CCCCc1ccc(Nc2ncnc3c2cnn3-c2ccc(OC)cc2)cc1` was 8.01% [at 5 µM] (inactive). Next, `Cc1cccc(C)c1NC(=O)CN1CCC2(CC1)N=C(c1cccc(F)c1)C(=O)N2`: 21.4% [at 0.35 µM] (inactive); `COc1cc(NC(=O)COc2nc(C)nc3ccccc23)cc(OC)c1OC`: 39.1% [at 0.35 µM] (inactive); `O=S(=O)(c1ccccc1F)N1CCC(c2nc3ccc(-c4ccncc4)cn3n2)CC1`: -8.38% [at 0.16 µM] (inactive). Next, `CC(C)NC(=O)N1CC(=O)N2[C@H](CO)[C@H](c3ccc(/C=C/c4ccccc4)cc3)[C@@H]2C1`: 15.1% (inactive); `O=C(C1CCOCC1)N1CC(=O)N2[C@@H](CO)[C@H](c3ccc(/C=C/c4ccccc4)cc3)[C@@H]2C1`: 16.6% (inactive).

`CC(C)c1ccc(-c2nc3c([nH]2)c(=O)n(C)c(=O)n3C)cc1`: the max activity was 36.8% (inactive). Next, `COc1ccc(-c2nc(N3CCN(c4ccccc4OC)CC3)c3ccccc3n2)cc1`: -19.4% [at 0.35 µM] (inactive); `COc1ccc(-c2nc(N3CCN(c4ccccc4F)CC3)c3ccccc3n2)cc1`: -17% [at 0.35 µM] (inactive); `COc1ccc(CCNc2ncnc3c2cnn3-c2ccc(C)cc2C)cc1OC`: -45% [at 0.16 µM] (inactive). Next, `CCc1nc(OCC(=O)Nc2ccc(F)cc2)c2ccccc2n1`: 24.6% [at 0.35 µM] (inactive). Next, `COc1ccc(-c2nc(Cn3c(=O)c4c(C)cc(C)nc4n(-c4ccccc4)c3=O)c(C)o2)cc1OC`: -11.3% [at 1.35 µM] (inactive). On to `COc1ccc(NC(=O)CN2CCC3(CC2)N=C(c2ccc(Cl)cc2)C(=O)N3)cc1`, for which the max activity is -12.9% [at 0.68 µM] (inactive). For the molecule `Cc1ccc(NC(=O)CN2CCC3(CC2)N=C(c2cccc(F)c2)C(=O)N3)cc1F`, the max activity is -40.4% (inactive). As for `CCc1ccccc1NC(=O)N1CCc2nc(-c3ccc(OC)c(OC)c3)sc2C1`, the max activity was 6.34% (inactive). The value for `CCC(=O)N1CCC2(CC1)Nc1ccc(C)c(C)c1-n1cccc12` was -7.02% [at 5 µM] (inactive); that for `Cc1nc(OCC(=O)Nc2cc(F)ccc2C)c2ccccc2n1` was 23.1% [at 10 µM] (inactive); that for `Cc1ccc(-c2coc(-c3ccc(NC(=O)c4ccc(F)cc4)cc3)n2)cc1` was 95.6% (inactive).

With `COc1ccccc1NC(=O)N1CC(=O)N2[C@H](C1)[C@@H](c1ccc(C#CC(C)C)cc1)[C@@H]2CO`, the max activity is -17.8% (inactive). Regarding `Cc1ccc(-c2ccc([C@H]3[C@@H](CO)N4C(=O)CN(C(=O)NC(C)C)C[C@@H]34)cc2)cc1`, the max activity was 46.5% (inactive).

As for `COc1ccccc1NC(=O)N1CC(=O)N2[C@H](CO)[C@H](c3ccc(C#CC(C)C)cc3)[C@H]2C1`, the max activity was 25.9% [at 5 µM] (inactive). With `Cc1ccc(-c2ccc([C@@H]3[C@H](CO)N4C(=O)CN(C(=O)NC(C)C)C[C@@H]34)cc2)cc1`, the max activity is 16.7% [at 5 µM] (inactive). Take `CCOc1ccc(-c2nc(CN3CCN(C(=O)Nc4ccccc4C(F)(F)F)CC3)c(C)o2)cc1`: the max activity was 13.7% [at 2.6 µM] (inactive).

Consider `O=C(NCCc1csc(-c2ccccc2)n1)C1CCN(C(=O)COc2ccccc2)CC1`, for which the max activity was -18.1% [at 0.68 µM] (inactive). The value for `O=C(O)c1ccc(NC(=NCCc2ccccc2)N2CCN(c3ncnc4ccccc34)CC2)cc1` was 6.72% (inactive). As for `COc1ccc(NC(=O)Nc2ccc(-c3nc(-c4ccccc4)co3)cc2)cc1`, the max activity was -14% [at 0.68 µM] (inactive). Turning to `CCOc1ccccc1-c1nc(CN(c2ccccc2OC)S(=O)(=O)c2ccc(C)cc2)c(C)o1`, the max activity was -6.32% (inactive). The value for `COc1ccccc1N(Cc1nc(-c2cccc(OC)c2OC)oc1C)S(=O)(=O)c1ccccc1` was 3.95% (inactive); that for `CCOc1ccccc1-c1nc(CN(c2ccccc2)S(=O)(=O)c2ccccc2)c(C)o1` was 15.6% (inactive); that for `COc1ccc(-c2nc(Cn3nnc(-c4nc(-c5ccccc5)no4)c3C)c(C)o2)cc1` was 11% [at 0.16 µM] (inactive). Next, `Cc1ccc(NC(=O)Nc2ccc(-c3nc(-c4ccccc4)co3)cc2)cc1C`: 24.4% (inactive); `Cc1cc(-n2nnc(C(=O)N3CCC(N4CCCCC4)CC3)c2-c2ccncc2)ccc1F`: -34.1% (inactive).

For the molecule `Cc1ccccc1C(=O)N1CCC2(CC1)Nc1cc(F)ccc1-n1cccc12`, the max activity was -6.16% [at 1.35 µM] (inactive).

As for `COc1ccc(OCC(=O)N2CCC3(CC2)Nc2ccc(C)c(C)c2-n2cccc23)cc1`, the max activity is -9.59% [at 2.6 µM] (inactive).

On to `CCOC(=O)C1CCCN(c2nc(-c3ccc(Cl)cc3)nc3ccccc23)C1` (stereo not drawn), for which the max activity is 5.87% [at 0.35 µM] (inactive). Next, `Cc1noc(C)c1S(=O)(=O)N1CSC[C@@H]1C(=O)NCCc1csc(-c2ccccc2)n1`: 13.2% [at 1.35 µM] (inactive); `Cc1cccc(NC(=O)Nc2ccc(-c3nc(-c4ccc(C)cc4C)co3)cc2)c1`: -13.9% [at 0.16 µM] (inactive). Next, `COc1ccccc1-c1noc(-c2nnn(Cc3nc(-c4cccc(Cl)c4)oc3C)c2C)n1`: 9.3% [at 0.16 µM] (inactive).

In the case of `CCc1nc(OCC(=O)Nc2ccccc2C(F)(F)F)c2ccccc2n1`, the max activity was 15.4% [at 2.6 µM] (inactive). Next, `Cc1ccc(-c2coc(-c3ccc(NC(=O)NCc4ccccc4)cc3)n2)c(C)c1`: 5.28% [at 0.16 µM] (inactive). Next, `COc1ccc(-c2nc(Cn3nnc(-c4nc(-c5ccccn5)no4)c3C)c(C)o2)cc1`: -5.61% [at 10 µM] (inactive).

Values taken from PubChem BioAssay AID1259418 (Broad Institute, 2018).
